# Where two headings read alike, the source gives them in different places.
# Key:
# Design in all cases: species or system human, MV4-11 + K-562 + COLO205 + SK-N-BE2 + OVCAR-8
# CDC42BPA = details: read-out: apparent Kd, compound concentrations: 100 nM and 1000 nM (sheet 'Samples'), n = 1
# CDC42BPB = details: read-out: apparent Kd, compound concentrations: 100 nM and 1000 nM (sheet 'Samples'), n = 1
# CDC7 = details: read-out: apparent Kd; compound concentrations: 100 nM and 1000 nM (sheet 'Samples'), CATDS: 6.9489626335847196E-2; n = 1
# CLK4 = details: read-out: apparent Kd; compound concentrations: 100 nM and 1000 nM (sheet 'Samples'), CATDS: 5.9316803085408598E-2; n = 1
# GSK3A = details: read-out: apparent Kd, compound concentrations: 100 nM and 1000 nM (sheet 'Samples'), n = 1
# GSK3B = details: read-out: apparent Kd, compound concentrations: 100 nM and 1000 nM (sheet 'Samples'), n = 1
# LATS1 = details: read-out: apparent Kd, compound concentrations: 100 nM and 1000 nM (sheet 'Samples'), n = 1
# NQO1 = details: read-out: apparent Kd; compound concentrations: 100 nM and 1000 nM (sheet 'Samples'), CATDS: 4.4968257492060203E-2; n = 1
# PKN1 = details: read-out: apparent Kd, compound concentrations: 100 nM and 1000 nM (sheet 'Samples'), n = 1
# PKN2 = details: read-out: apparent Kd, compound concentrations: 100 nM and 1000 nM (sheet 'Samples'), n = 1
# PKN3 = details: read-out: apparent Kd, compound concentrations: 100 nM and 1000 nM (sheet 'Samples'), n = 1
# ROCK1 = details: read-out: apparent Kd, compound concentrations: 100 nM and 1000 nM (sheet 'Samples'), n = 1
# ROCK2 = details: read-out: apparent Kd, compound concentrations: 100 nM and 1000 nM (sheet 'Samples'), n = 1
# RPS6KA5 = details: read-out: apparent Kd; compound concentrations: 100 nM and 1000 nM (sheet 'Samples'), CATDS: 4.9211147170022597E-2; n = 1
# RPS6KB1 = details: read-out: apparent Kd, compound concentrations: 100 nM and 1000 nM (sheet 'Samples'), n = 1
# CDC42BPG = details: read-out: apparent Kd; compound concentrations: 100 nM and 1000 nM (sheet 'Samples'), CATDS: 4.2033135949813498E-2; n = 1
# CIT = details: read-out: apparent Kd; compound concentrations: 100 nM and 1000 nM (sheet 'Samples'), CATDS: 4.1257824798939802E-2; n = 1
# MELK = details: read-out: apparent Kd; compound concentrations: 100 nM and 1000 nM (sheet 'Samples'), CATDS: 3.9798752380349897E-2; n = 1
# PIM2 = details: read-out: apparent Kd; compound concentrations: 100 nM and 1000 nM (sheet 'Samples'), CATDS: 3.9305369436655899E-2; n = 1
# PRKCD = details: read-out: apparent Kd; compound concentrations: 100 nM and 1000 nM (sheet 'Samples'), CATDS: 4.7600533204707897E-2; n = 1
# PRKCI = details: read-out: apparent Kd; compound concentrations: 100 nM and 1000 nM (sheet 'Samples'), CATDS: 3.9274053765020099E-2; n = 1
structure (smiles),measurement,setting,value
Nc1nonc1-c1nc2cnccc2n1C1CCCCC1 [SB-734117],potency estimated from few doses,CDC42BPA; CATDS: 4.4382649306469998E-2,2000 nM
same,potency estimated from few doses,CDC42BPB; CATDS: 5.2868246392704099E-2,1000 nM
same,potency estimated from few doses,CDC7,446 nM
same,potency estimated from few doses,CLK4,693 nM
same,potency estimated from few doses,GSK3A; CATDS: 0.14981802566128199,91.8 nM
same,potency estimated from few doses,GSK3B; CATDS: 0.15901528532749901,83.3 nM
same,potency estimated from few doses,LATS1; CATDS: 0.14331063333654301,98.8 nM
same,potency estimated from few doses,NQO1,1880 nM
same,potency estimated from few doses,PKN1; CATDS: 5.3241919532380499E-2,977 nM
same,potency estimated from few doses,PKN2; CATDS: 0.153152330435843,88.5 nM
same,potency estimated from few doses,PKN3; CATDS: 4.6811653986635102E-2,1580 nM
same,potency estimated from few doses,ROCK1; CATDS: 5.1294364781544602E-2,1110 nM
same,potency estimated from few doses,ROCK2; CATDS: 6.2443237217646497E-2,596 nM
same,potency estimated from few doses,RPS6KA5,1300 nM
same,potency estimated from few doses,RPS6KB1; CATDS: 0.131217569210515,115 nM
NCc1ccc(-n2c(-c3nonc3N)nc3cnccc32)cc1 [SB-750140],potency estimated from few doses,CDC42BPA; CATDS: 5.2351316008414299E-2,660 nM
same,potency estimated from few doses,CDC42BPB; CATDS: 8.8336954775193793E-2,173 nM
same,potency estimated from few doses,CDC42BPG,1420 nM
same,potency estimated from few doses,CIT,1530 nM
same,potency estimated from few doses,GSK3A; CATDS: 6.6590939053141299E-2,339 nM
same,potency estimated from few doses,GSK3B; CATDS: 5.7473079866645002E-2,502 nM
same,potency estimated from few doses,LATS1; CATDS: 9.7617752181751005E-2,139 nM
same,potency estimated from few doses,MELK,1800 nM
same,potency estimated from few doses,PIM2,1910 nM
same,potency estimated from few doses,PKN1; CATDS: 5.10787631229489E-2,712 nM
same,potency estimated from few doses,PKN2; CATDS: 0.10529576550344701,118 nM
same,potency estimated from few doses,PKN3; CATDS: 7.5123616152450098E-2,252 nM
same,potency estimated from few doses,PRKCD,895 nM
same,potency estimated from few doses,PRKCI,1910 nM
same,potency estimated from few doses,ROCK1; CATDS: 0.30602984254096799,16.3 nM
same,potency estimated from few doses,ROCK2; CATDS: 0.35552561268284599,12.9 nM
same,potency estimated from few doses,RPS6KB1; CATDS: 4.4674945957763799E-2,1120 nM
